Laboratory results from the supplement of paper PMC6555819.

Tests used:
Test in all cases: PBM binding z-score (relative to random genomic background probes); higher = stronger binding; sequences stand for … in GC…GCGATTGACAGCGTAGAATGAAGG
[1] = tested on: PPARg:RXRa DBDmut IVT, anti-RXR (DBD mutation: RXRa K156A/R161A, NR concentration 270 nM, RXRa partner concentration 90 nM)
Outline: (§1)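 For binding z-scores, the reference was random background probes on custom Agilent 4×180K protein-binding microarrays. These arrays were incubated 1 h with ligand-free nuclear receptor dimers in PBS pH 7.4, 2% milk, 0.02% Triton X-100, 1 mM DTT, 0.2 mg/mL BSA and 0.4 mg/ml salmon testes DNA. Fluorescence was scanned after antibody detection of each partner (one per run) and regression-normalized.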

[2] = tested on: PPARg:RXRa IVT, anti-PPARg (NR concentration 270 nM, RXRa partner concentration 90 nM)
Outline: as §1

[3] = tested on: PPARg DBDmut:RXRa IVT, anti-PPARg (DBD mutation: PPARg1 K132A/R137A, NR concentration 270 nM, RXRa partner concentration 90 nM)
Outline: as §1

[4] = tested on: PPARg DBDmut IVT, anti-PPARg (DBD mutation: PPARg1 K132A/R137A, NR concentration 270 nM)
Outline: as §1

[5] = tested on: PPARg homodimer (NR concentration 180 nM)
Outline: as §1

[6] = tested on: PXR:RXRa (NR concentration 270 nM, RXRa partner concentration 90 nM)
Outline: as §1

[7] = tested on: PXR homodimer (NR concentration 270 nM)
Outline: as §1

[8] = tested on: RARa:RXR (NR concentration 270 nM, RXRa partner concentration 90 nM)
Outline: as §1

[9] = tested on: RARa homodimer (NR concentration 270 nM)
Outline: as §1

[10] = tested on: RARb:RXRa (NR concentration 270 nM, RXRa partner concentration 90 nM)
Outline: as §1

| Sequence | PBM binding z-score [1] | PBM binding z-score [2] | PBM binding z-score [3] | PBM binding z-score [4] | PBM binding z-score [5] | PBM binding z-score [6] | PBM binding z-score [7] | PBM binding z-score [8] | PBM binding z-score [9] | PBM binding z-score [10] |
| --- | --- | --- | --- | --- | --- | --- | --- | --- | --- | --- |
| GCTAGCAGGCCATTTGGGTCACTCCATGACGGGC | 1.48 | 1.98 | -0.282 | -0.961 | -0.247 | 0.113 | -0.146 | 0.126 | -0.604 | 1.39 |
| TGAATGAGGTTAAAGATCAGCGAACGTGGCGTCG | 2.09 | 3.38 | 1.34 | 0.131 | 0.5 | 1.89 | -0.0611 | 2.82 | -0.162 | 1.88 |
| ACTATTAGTTGACTTAGGGCCACCGATACGACGC | 0.373 | 0.728 | 1.68 | 1.42 | 0.408 | 0.124 | 0.0401 | 0.753 | 0.459 | 0.755 |
| AGAAAGAGGGCACGCTGAGTTGATAGCAGAGTAG | 3.25 | 3.07 | 0.171 | -0.413 | 0.723 | 1.85 | -0.108 | 1.27 | -0.166 | 2.74 |
| AGAATGAGGTTATACGTAGATCCGGGAAGAAAGT | 3.81 | 2.11 | 0.942 | 0.253 | 0.53 | 0.73 | 0.508 | 1.02 | 0.0175 | 1.27 |
| GCTTACGGGTCAAAGGTTCTAGCATGAATAGAAT | 5.13 | 5.05 | 0.842 | 0.712 | 1.45 | 4 | 0.0267 | 5.93 | 0.382 | 3.82 |
| CCTTACGGGTCACTGCAGGTTATAGCATCGGAGT | 3.51 | 3.76 | -0.541 | -0.0144 | 1.95 | 4.74 | 0.0878 | 4.05 | 0.239 | 3.97 |
| ACATGTAGGTTAAGGGTCATTCAGGTTGGTTCGC | 6.63 | 7.34 | 4.14 | 3.37 | 4.52 | 5.46 | 2.78 | 5.86 | 2.44 | 3.53 |
| TCATATAGGTAATACAGGTGAAAGTCGGCATCTA | 4.2 | 3.48 | 1.31 | 1.86 | 1.33 | 0.888 | 0.728 | 1.34 | 1.98 | 0.83 |
| GCTTGTAGATCAAGGTTAAGAACGACTAAGCTAA | 1.08 | 1.15 | 0.637 | -0.445 | 0.356 | 0.364 | -0.0676 | 0.827 | 0.211 | 0.716 |
| GTACCAAGGTGAATAGATCGTTGATGAGTAGGCG | 1.62 | 1.74 | 0.415 | 0.448 | 0.785 | -0.0465 | -0.049 | 0.221 | 0.712 | 1.13 |
| AATACAGGGGCACTAGGCCAGAGTAGGTACGAAT | 2.1 | 3.75 | 0.831 | 0.38 | 0.784 | -0.286 | -0.158 | -0.2 | -0.664 | 1.16 |
| AGAATGAGGTTACCAAAGATAAGGGAAACGCTTG | 3.63 | 3.34 | 0.848 | 0.91 | 1.01 | 0.851 | 0.109 | 1.68 | 0.445 | 1.73 |
| GCTGCTAGATCAACTGATGGTCAGCTAAAGCTCG | -0.127 | -0.576 | -0.911 | -0.65 | -0.483 | -0.788 | -0.885 | -0.512 | -1.53 | -0.39 |
| CAGCCTAGGTCAGGGCCAGGATAGGAGGAACGTT | 1.16 | 1.82 | -0.747 | -1.27 | 0.00488 | 0.262 | -0.967 | 0.879 | -0.655 | 3.49 |
| ACCAGTTGGTCAGCTGAGGTCACACACAATTCGG | 1.19 | 2.26 | 0.45 | -0.406 | 2.59 | 5.42 | 2.07 | 4.41 | 0.742 | 3.71 |
| CCTACTGGGCCACGAAAGGTCATTGTTTCAGTGA | 5.79 | 6.05 | 1.13 | 0.571 | 3.37 | 5.45 | 2.06 | 5.42 | 0.917 | 4.06 |
| ATCACTAGGTAAAGTTCAGTGAAAGATCGATAGA | 3.89 | 3.29 | 1.1 | 0.944 | 1.33 | 1.91 | 1.73 | 1.48 | 1.19 | 2.7 |
| TATCGGAGGACACGAAAGGTCAGAGCTCGACATC | 0.425 | 2.37 | 0.89 | 0.344 | 2.86 | 4.25 | 0.981 | 4.73 | 1.49 | 4.37 |
| TCTGCTAGGTCAGTTGGTCTGCTAACGAGCTGCC | 2.62 | 2.53 | 0.337 | -0.177 | -0.432 | -0.155 | -1.02 | 0.136 | -1.16 | 3.25 |
| TCTATTAATTGAAGGGCAACCGACGAGTCCGTTT | 2.49 | 0.956 | 0.163 | 1.02 | 1.56 | 0.915 | 1.96 | 0.829 | 1.43 | 1.45 |
| CCAGACAGGTGAGAAGGCAACTCAGCCTCGATTA | 0.42 | 0.413 | -0.447 | -0.637 | 0.166 | -0.0948 | -0.133 | -0.209 | 0.0696 | 0.272 |
| ATCGAAAGGTCGATGAGGTGAGTATACACCGTTT | 0.00502 | 1.61 | 1.01 | 0.136 | 1.49 | 2.58 | 1.07 | 2.98 | 0.305 | 3.37 |
| TCATATAGGTAAAGGAGAAAGTCGAACGATATGA | 3.55 | 2.2 | 1.76 | 0.854 | 0.0719 | 0.215 | -0.235 | 0.407 | 0.331 | 0.251 |
